mHTT CaM bind: mHTT-calmodulin interaction abrogation. 3.6% of 190,000 active. P42858. inhibition, % at 15 µM. AlphaScreen His-mHTT/GST-CaM binding, luminescence
Target sequence (P42858 whole entry, looked up, change not shown): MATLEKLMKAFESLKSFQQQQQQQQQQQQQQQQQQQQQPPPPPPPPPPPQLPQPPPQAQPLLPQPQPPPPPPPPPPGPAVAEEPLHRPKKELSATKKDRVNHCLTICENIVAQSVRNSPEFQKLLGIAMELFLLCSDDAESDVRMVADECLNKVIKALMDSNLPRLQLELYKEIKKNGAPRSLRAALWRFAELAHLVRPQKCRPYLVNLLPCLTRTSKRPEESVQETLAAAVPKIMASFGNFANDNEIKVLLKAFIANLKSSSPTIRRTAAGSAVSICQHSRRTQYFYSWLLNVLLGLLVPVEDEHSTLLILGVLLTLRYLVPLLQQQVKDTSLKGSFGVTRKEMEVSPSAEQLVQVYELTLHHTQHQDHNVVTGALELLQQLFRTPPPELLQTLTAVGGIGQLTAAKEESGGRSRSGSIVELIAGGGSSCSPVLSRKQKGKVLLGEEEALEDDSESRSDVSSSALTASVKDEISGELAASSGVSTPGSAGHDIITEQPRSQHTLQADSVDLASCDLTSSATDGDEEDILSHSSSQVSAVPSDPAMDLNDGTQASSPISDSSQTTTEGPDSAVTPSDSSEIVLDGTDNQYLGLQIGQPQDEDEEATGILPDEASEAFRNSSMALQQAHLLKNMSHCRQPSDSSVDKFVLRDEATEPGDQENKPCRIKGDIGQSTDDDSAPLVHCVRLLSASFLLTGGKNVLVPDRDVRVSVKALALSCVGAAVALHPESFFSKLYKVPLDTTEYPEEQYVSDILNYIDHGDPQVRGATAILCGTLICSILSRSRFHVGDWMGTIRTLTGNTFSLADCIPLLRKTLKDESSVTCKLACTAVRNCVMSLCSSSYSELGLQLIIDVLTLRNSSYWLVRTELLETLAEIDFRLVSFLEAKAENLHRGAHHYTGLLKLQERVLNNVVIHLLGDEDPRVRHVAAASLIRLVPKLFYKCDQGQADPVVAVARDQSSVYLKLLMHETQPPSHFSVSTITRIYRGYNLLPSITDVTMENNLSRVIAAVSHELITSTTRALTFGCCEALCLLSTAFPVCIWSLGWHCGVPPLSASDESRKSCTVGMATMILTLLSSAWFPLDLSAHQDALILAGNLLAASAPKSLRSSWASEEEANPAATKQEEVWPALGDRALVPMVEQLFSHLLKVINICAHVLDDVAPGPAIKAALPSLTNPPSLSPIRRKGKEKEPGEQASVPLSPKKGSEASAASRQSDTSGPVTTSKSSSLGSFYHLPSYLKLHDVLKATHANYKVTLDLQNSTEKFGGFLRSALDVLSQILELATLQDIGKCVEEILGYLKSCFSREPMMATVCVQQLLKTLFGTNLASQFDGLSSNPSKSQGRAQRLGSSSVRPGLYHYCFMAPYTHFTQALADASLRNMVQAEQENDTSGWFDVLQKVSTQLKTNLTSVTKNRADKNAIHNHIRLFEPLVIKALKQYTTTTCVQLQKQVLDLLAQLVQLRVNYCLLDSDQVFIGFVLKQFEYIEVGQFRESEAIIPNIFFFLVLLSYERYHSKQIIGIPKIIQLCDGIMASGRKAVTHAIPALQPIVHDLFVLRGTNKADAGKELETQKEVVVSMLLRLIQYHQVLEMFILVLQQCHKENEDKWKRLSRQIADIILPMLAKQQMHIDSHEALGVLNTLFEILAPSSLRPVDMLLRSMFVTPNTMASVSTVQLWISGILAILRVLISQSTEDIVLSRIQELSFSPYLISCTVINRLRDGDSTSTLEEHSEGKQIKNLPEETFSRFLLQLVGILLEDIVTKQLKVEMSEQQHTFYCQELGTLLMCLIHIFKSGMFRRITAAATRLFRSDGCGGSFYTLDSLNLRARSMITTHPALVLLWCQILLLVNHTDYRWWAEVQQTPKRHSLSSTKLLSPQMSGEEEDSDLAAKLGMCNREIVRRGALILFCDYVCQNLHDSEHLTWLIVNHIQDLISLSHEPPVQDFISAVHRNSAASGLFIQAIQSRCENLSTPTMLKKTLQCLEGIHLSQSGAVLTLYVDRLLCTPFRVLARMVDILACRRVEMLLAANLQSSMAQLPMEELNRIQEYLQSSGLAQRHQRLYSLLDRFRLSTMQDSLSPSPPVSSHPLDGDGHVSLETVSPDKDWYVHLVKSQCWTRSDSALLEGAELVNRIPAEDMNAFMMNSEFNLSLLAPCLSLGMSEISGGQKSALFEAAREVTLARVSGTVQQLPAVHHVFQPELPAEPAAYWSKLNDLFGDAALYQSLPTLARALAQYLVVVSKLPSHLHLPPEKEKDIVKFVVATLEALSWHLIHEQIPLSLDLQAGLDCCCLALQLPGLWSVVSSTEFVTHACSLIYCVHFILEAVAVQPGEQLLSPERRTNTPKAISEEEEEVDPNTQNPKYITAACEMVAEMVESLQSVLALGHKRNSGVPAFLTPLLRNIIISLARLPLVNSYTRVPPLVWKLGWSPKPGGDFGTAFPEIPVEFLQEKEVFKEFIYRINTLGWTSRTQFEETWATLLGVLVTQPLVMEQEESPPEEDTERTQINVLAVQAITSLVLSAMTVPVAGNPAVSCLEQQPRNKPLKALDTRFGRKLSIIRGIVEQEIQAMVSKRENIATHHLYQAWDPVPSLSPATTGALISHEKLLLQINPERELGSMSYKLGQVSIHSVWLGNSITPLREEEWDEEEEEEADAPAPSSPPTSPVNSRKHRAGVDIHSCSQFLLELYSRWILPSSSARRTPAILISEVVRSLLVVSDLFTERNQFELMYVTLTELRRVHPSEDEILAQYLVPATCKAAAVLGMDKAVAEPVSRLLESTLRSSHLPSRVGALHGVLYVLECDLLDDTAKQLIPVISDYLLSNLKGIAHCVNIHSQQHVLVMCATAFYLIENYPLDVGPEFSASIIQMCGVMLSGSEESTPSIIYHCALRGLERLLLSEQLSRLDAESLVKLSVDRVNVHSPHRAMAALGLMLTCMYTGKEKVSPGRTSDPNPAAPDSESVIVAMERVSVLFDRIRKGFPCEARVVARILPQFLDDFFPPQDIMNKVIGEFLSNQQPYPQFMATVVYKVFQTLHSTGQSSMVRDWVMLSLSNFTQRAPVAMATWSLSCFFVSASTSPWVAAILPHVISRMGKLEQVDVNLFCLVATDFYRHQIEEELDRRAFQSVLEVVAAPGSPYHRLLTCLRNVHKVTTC
Pf apPOL inh: Pf-apPOL DNA polymerase inhibition; Recombinant Pf-apPOL, molecular beacon fluorescence, 1.5 h; inhibition, % at 10 µM; 0.25% of 210,000 active; AID 1794808
Large screens that a line does not name were inactive; ! = not confirmed by another sample. Hits are enriched below; roughly 3.6% of the tested compounds scored in any of these assays. Rule as the data show it: active = inhibition above about 50%; inactive = the rest.

O=C(c1nn2c(c1Cl)NC(c1cccs1)CC2C(F)(F)F)N1CCc2ccccc2C1 (centres undefined)	mHTT CaM bind 100.0
CC(=O)N1CCc2sc(S(=O)(=O)N3CCN(c4cccc(Cl)c4)CC3)cc2C1	none
O=C(c1cc(-c2ccncc2)nc2ccccc12)N1CCN(c2cccc(Cl)c2)CC1	mHTT CaM bind 91
Cc1ccc(-n2ncc3c(=O)[nH]c(SCC(=O)O)nc32)cc1C	Pf apPOL inh 72
COc1cccc(-n2ccn3cc(-c4ccc(Br)cc4)nc3c2=O)c1	none
COc1ccc(C2=NN(C(=O)CCC(=O)O)C(c3cc4cccc(C)c4nc3Cl)C2)cc1 (centres undefined)	none
CCN(CC)CC#CC1(O)CCCCC1	none
COc1ccc(S(=O)(=O)N=C2C=C(C(C)C)C(=O)C=C2C)cc1	none
COc1cccc2sc(N3CCN(c4ccccc4)CC3)nc12	none
O=C(CSc1ccc(F)cc1)Nc1nnc(C2CC(=O)N(c3ccccc3)C2)o1 (centres undefined)	none
O=CC1=C(c2ccccc2)Oc2ccccc2O1	mHTT CaM bind 51.4
CC(C)Cc1cc(-c2ccccc2)c(C#N)c(=O)[nH]1	none
c1ccc(-c2nc3cc(-c4noc(-c5ccccn5)n4)ccc3o2)cc1	none
COc1ccc(Cl)cc1NC(=O)C1Oc2ccccc2NC1=O (centres undefined)	none
CCCC1=NN(c2ccccc2)C(=O)/C1=C/c1cc(OC)c(OC)cc1Cl	none
OCCNc1nc(NN2CCOCC2)nc2c1cnn2-c1ccc(Cl)cc1	none
CCSc1nnc(NC(=O)CSc2cccs2)s1	none
Cc1cccc(NCc2ccc([N+](=O)[O-])cc2)c1	none
COc1ccc(CNc2ccc3cn[nH]c3c2)cc1Br	mHTT CaM bind 71
COc1ccccc1-c1c(C)oc2c(CN3CCCC3)c(O)ccc2c1=O	none
COc1ccc(NC(=O)N2CCN(C)c3ccccc32)cc1	none
Oc1ccc2ccccc2c1CN1CCCCC1	none (no result: mHTT CaM bind)
Cc1c(C(=O)Nc2cccc(NC(=O)c3cccs3)c2)cccc1[N+](=O)[O-]	none
CCOC(=O)N1CCN(C(=O)c2cc(-c3ccco3)[nH]n2)CC1	none
NC(=O)CN1CCCC1=NCc1ccccc1	none
O=C(Cc1ccc(F)cc1)Nc1nc(-c2ccccn2)cs1	mHTT CaM bind 85
COc1ccc([C@@H]2C[C@H](c3ccccc3)Oc3cc4c(cc32)OCO4)cc1	mHTT CaM bind 60!
CCOC(=O)C(Oc1ccc2c(=O)c(-c3ccccc3OC)coc2c1)c1ccccc1 (centres undefined)	mHTT CaM bind 58!
CC(=O)N1CCCC1c1nc2cc(-c3ccc(F)cc3F)ccc2o1 (centres undefined)	none
Cc1cc2c3c(c1)C(C)CC(C)(C)N3C(=O)C2=O (centres undefined)	none
CC1(C)CC(=O)C2=C(C1)OC(N)=C(C#N)C2c1cn(-c2ccccc2)nc1-c1ccccc1 (centres undefined)	mHTT CaM bind 76
CSc1cccc(NC(=O)N2CC3CCCN3c3ccccc32)c1 (centres undefined)	mHTT CaM bind 81
COc1cccc(C(=O)NC(c2ccc([N+](=O)[O-])cc2)c2cc(Cl)c3cccnc3c2O)c1 (centres undefined)	none
Cc1cccc(NC(=O)N2CCC3(CC2)Nc2cc(F)ccc2-n2cccc23)c1	mHTT CaM bind 55
CNc1nccc(N2CCC(CC(=O)NCCOC)CC2)n1	none
CC(C)Cn1c(C2CCN(C(=O)c3ccccc3Cl)C2)nc2ccncc21 (centres undefined)	none
O=C(NC1CCCCC1)c1nn2c(c1Cl)NC(c1cccs1)CC2C(F)(F)F (centres undefined)	none
Cc1ccc2c(c1)NC1(CCN(C(=O)c3ccc(F)cc3)CC1)c1cccn1-2	mHTT CaM bind 87
O=C1S/C(=C\c2ccc(O)c(O)c2)C(=O)N1c1ccc(Cl)cc1	mHTT CaM bind 88
Cc1cc(C2C(C#N)=C(N)N(c3cccnc3)C3=C2C(=O)CC(c2ccccc2)C3)c(C)s1 (centres undefined)	mHTT CaM bind 58
CCC(C(=O)O)N1C(=O)C(=CC=Cc2ccco2)SC1=S (centres undefined)	Pf apPOL inh 93.5
O=C(O)c1ccc(O)c(C=Nc2ccc(Br)cc2)c1	mHTT CaM bind 85
O=C(Nc1nc(-c2ccc(Cl)cc2)cs1)c1cncc(Br)c1	mHTT CaM bind 53
COCCNC(=O)N1CCCn2nc(-c3cccc(OC)c3)cc2C1	none
CCN(C)C(=O)C1CN(C(=O)c2ccccc2C)CC1c1cccc(C(F)(F)F)c1 (centres undefined)	none
Cc1cc(C)cc(C(=O)N2CCC(n3c(-c4ccco4)nc4cccnc43)C2)c1 (centres undefined)	none
CCc1ccc(-n2[nH]c3c(cnc4ccc(C(=O)NC5CCCCC5)cc43)c2=O)cc1	none
O=C(c1ccc(F)cc1)N1CCCC2(CC(c3ccccc3)=CO2)C1 (centres undefined)	mHTT CaM bind 99
